Screening data deposited in PubChem by National Center for Advancing Translational Sciences (NCATS).
Rows were chosen to be rich in hits. Some 10% of all compounds tested hit in one or more screens of this group.
HPGD block – inhibitors of human 15-hydroxyprostaglandin dehydrogenase (HPGD). purified HPGD, NADH fluorescence kinetic, PGE2 substrate. Potency, µM, inactives show top-dose activity change, negative = inhibition, most hits filed as inhibitors. hit rate 4.3% among 150,000. AID 894; active means well fitted inhibition curve with a large enough effect, not every such curve was filed as active; inconclusive means small, poorly fitted or top-dose-only effect, or another doubt; inactive means no such curve, though single readings can be large or run the other way; further: potency means the concentration at half of the fitted maximal effect
Target sequence (P15428 whole entry, looked up): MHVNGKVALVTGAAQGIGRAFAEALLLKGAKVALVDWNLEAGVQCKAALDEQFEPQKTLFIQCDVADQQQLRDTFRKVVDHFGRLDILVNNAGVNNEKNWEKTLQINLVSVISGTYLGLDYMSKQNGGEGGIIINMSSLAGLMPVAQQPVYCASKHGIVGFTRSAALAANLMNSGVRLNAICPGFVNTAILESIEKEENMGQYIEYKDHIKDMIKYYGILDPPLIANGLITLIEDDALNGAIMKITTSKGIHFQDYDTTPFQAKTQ
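NADH formation kinetics: reaction with 30 uM PGE2 and 1 mM NAD+ (final), 20 nM enzyme, Tris-HCl pH 8 with Tween 20, after 15 min compound preincubation at room temperature. Fluorescence change, last versus first of five reads.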
ALOX12 inhib – blocks human 12-lipoxygenase activity; P18054; purified 12-hLO, xylenol orange hydroperoxide absorbance; Potency, µM (series often up to 57.1 µM), for inactives: at the top dose activity change, negative = inhibition, hits mostly inhibitors; hit rate 0.12% among 150,000; further: potency means the concentration at half of the fitted maximal effect; nearly all actives have a fitted effect of over 55% in size
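Xylenol orange chromogenic assay: hydroperoxide from 12hLO oxidises Fe(II), giving red-shifted Fe(III)-XO absorbance. Conditions: 150 nM enzyme, 40 uM arachidonic acid, 25 mM Hepes pH 7.0, 0.01% Triton X-100, 30 min, room temperature.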
PNC assembly inh – inhibitors of perinucleolar compartment assembly; PC3M PTB-GFP, PNC prevalence imaging, 16 h; hits give low values; activity change (PNC), negative = inhibition, % at 10 µM; hit rate 3.1% among 140,000; AID 2417;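 active means readout at or below -70, meaning at least 70% loss of cells showing the perinucleolar compartment, a nuclear body marking cancer cells; inconclusive means readout between -30 and a set limit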;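 further: plate controls were DMSO wells for no effect and camptothecin positive control wells for full effect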
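PC3M cells stably expressing PTB-GFP, 750–1000 cells/well, treated 16 h at 37 °C with compound (23 nl of library stock), in duplicate. After paraformaldehyde fixation and Hoechst stain, imaged at 20x; PNC prevalence scored by image analysis.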
GLA inh pH 4.5 – blocks human alpha-galactosidase A at pH 4.5; P06280; purified enzyme, 4-MU-alpha-Gal fluorescence, pH 4.5; activity change, negative = inhibition, % at 105 µM; 230,000 tested, under 10 active; AID 1467;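 further: 0% = full activity with enzyme and -100% = basal without enzyme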
ALDH1A1 inh – blocks purified human ALDH1A1 activity. Purified ALDH1A1, NADH fluorescence, propionaldehyde substrate. Potency, µM (doses to about 75.3 µM), inactives show at the highest dose activity, negative = inhibition, most hits filed as inhibitors. hit rate 7.3% among 220,000. AID 1030. P00352; active means well fitted inhibition curve with a large enough effect, not every such curve was filed as active; inconclusive means small, poorly fitted or top-dose-only effect, or another doubt; inactive means no such curve, though single readings can be large or run the other way;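 further: potency means the concentration at half of the fitted maximal effect; plate controls were no enzyme wells and a reference inhibitor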
Target sequence (P00352 whole entry, looked up): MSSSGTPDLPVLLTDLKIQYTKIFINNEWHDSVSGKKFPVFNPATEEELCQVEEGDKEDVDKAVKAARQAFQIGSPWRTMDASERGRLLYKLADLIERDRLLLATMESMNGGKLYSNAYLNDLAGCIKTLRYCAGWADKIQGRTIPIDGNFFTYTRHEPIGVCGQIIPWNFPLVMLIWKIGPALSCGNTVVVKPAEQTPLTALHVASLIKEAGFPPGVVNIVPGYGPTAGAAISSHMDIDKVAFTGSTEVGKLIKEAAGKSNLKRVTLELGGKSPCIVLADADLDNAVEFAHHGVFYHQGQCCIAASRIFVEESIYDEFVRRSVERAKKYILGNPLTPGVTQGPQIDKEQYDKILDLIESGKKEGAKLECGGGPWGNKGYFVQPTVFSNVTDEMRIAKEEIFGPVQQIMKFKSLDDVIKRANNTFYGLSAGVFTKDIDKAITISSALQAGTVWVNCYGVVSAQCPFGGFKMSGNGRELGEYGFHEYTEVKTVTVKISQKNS
GLA spleen mod – inhibits or activates alpha-galactosidase in human spleen homogenate; human spleen homogenate, 4MU-alpha-Gal fluorescence, 40 min; Potency, µM (doses to about 80 µM), inactives show at the top dose activity change, negative = inhibition, actives largely listed as inhibitors; hit rate 0.008% among 240,000;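 further: potency means the concentration at half of the fitted maximal effect; 0% = enzyme with vehicle and -100% = no enzyme basal signal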
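qHTS titration in buffer at pH 5.0. Alpha-galactosidase activity in spleen homogenate was measured via 4-methylumbelliferone release from 1 mM fluorogenic substrate after 40 min at 37C and a pH 10 stop. AC50 came from Hill fits of control-normalized data.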
An asterisk follows results filed as active; [ ] = dose if it differs, or a comment. Unless noted, the call rests on the fitted dose curve; in most records, active means well fitted curve in the direction sought with a large enough effect; inconclusive means small, poorly fitted or top-dose-only effect, or another doubt; inactive means no such curve, though single readings can be large; an effect the other way counts as inactive or inconclusive. Unless noted, on the % scale 0 is the no-effect control and ±100 the full control effect.

How did CCOC(=O)c1c(C)[nH]c(C(=O)C(C)Cl)c1C (stereo not drawn) do in these assays?
GLA inh pH 4.5: 6.7; ALDH1A1 inh: 22.4µM*; GLA spleen mod: 0.7%

How did CC(C)(C)OC(=O)NCCc1nnc(S(=O)(=O)Cc2ccc(Cl)cc2Cl)o1 do in these assays?
HPGD block: 2.51µM*; ALOX12 inhib: -0.8%; PNC assembly inh: -4.5; GLA inh pH 4.5: -17.1; ALDH1A1 inh: 2.82µM*; GLA spleen mod: inconclusive

How did COc1ccc(-c2nc3cnc(N(C)C)nc3n(CCC#N)c2=O)cc1 do in these assays?
ALDH1A1 inh: inconclusive; GLA spleen mod: -2.4%

Results for CC(=O)Nc1ccc(SC(C)C(=O)NC(N)=O)cc1 (stereo not drawn) ?
HPGD block: -6.9%; ALOX12 inhib: 3.6%; PNC assembly inh: 2.9; GLA inh pH 4.5: 1.4; ALDH1A1 inh: 8.2%; GLA spleen mod: 0.6%

How did O=C(Nc1nnc(SCC(=O)N2CCCCC2)s1)c1cccs1 do in these assays?
HPGD block: 14.1µM*; ALOX12 inhib: -0.8%; PNC assembly inh: 16.2; GLA inh pH 4.5: -3.5; ALDH1A1 inh: inconclusive; GLA spleen mod: -0.2%

What do the screens show for `NNc1ccc2nnc(C(F)(F)C(F)(F)C(F)(F)F)n2n1`?
GLA inh pH 4.5: 6.2; ALDH1A1 inh: -3.6%; GLA spleen mod: 5.1%

Results for CCC(C)NC(=O)CSc1nc(-c2cccs2)cc(C(F)(F)F)n1 (stereo not drawn) ?
HPGD block: inconclusive; ALOX12 inhib: -1.0%; PNC assembly inh: 16.0; GLA inh pH 4.5: -10.0; ALDH1A1 inh: -2.6%; GLA spleen mod: -24.3%

What do the screens show for `Cc1cccc(CNc2ncncc2-c2ccccc2C(F)(F)F)c1`?
HPGD block: -7.8%; ALOX12 inhib: -5.6%; GLA inh pH 4.5: -6.6; ALDH1A1 inh: inconclusive; GLA spleen mod: 3.4%

How did CN(C)/C=C(/C#N)C(=O)c1cccc(Oc2ccc(C(C)(C)C)cc2)c1 do in these assays?
HPGD block: 22.4µM*; ALOX12 inhib: 14.4%; PNC assembly inh: -3.7; GLA inh pH 4.5: -5.4; ALDH1A1 inh: -8.0%; GLA spleen mod: -9.6%

Results for COc1cccc(-n2c(CN3CCN(c4ccc(C)cc4)C(C)C3)nc3ccc([N+](=O)[O-])cc3c2=O)c1 (stereo not drawn) ?
HPGD block: -5.4%; ALOX12 inhib: -0.3%; PNC assembly inh: 25.8; GLA inh pH 4.5: -10.4; ALDH1A1 inh: 25.1µM*; GLA spleen mod: 7.0%

How did CCC(=O)N1CCCc2cc(S(=O)(=O)N3CCCc4ccccc43)ccc21 do in these assays?
HPGD block: -12.8%; ALOX12 inhib: 1.4%; PNC assembly inh: 1.8; GLA inh pH 4.5: 0.9; ALDH1A1 inh: 17.8µM*; GLA spleen mod: 8.5%

Results for O=C(NN=C1CCCCCCCCCCC1)c1cccnc1 ?
GLA inh pH 4.5: -3.6; ALDH1A1 inh: 1.8%; GLA spleen mod: 0.9%

Results for CC(=O)Oc1c(C)cc(OCC(O)CNC(C)C)c(C)c1C (stereo not drawn) ?
HPGD block: -3.3%; ALOX12 inhib: -0.7%[0.00818 µM]; GLA inh pH 4.5: 0.2; ALDH1A1 inh: 9.3%; GLA spleen mod: -6.5%

Results for COc1cc2[nH]c(=S)n(C3CCCC3)c(=O)c2cc1OC ?
HPGD block: -2.6%; ALOX12 inhib: -14.5%; PNC assembly inh: 43.7; GLA inh pH 4.5: -2.9; ALDH1A1 inh: inconclusive; GLA spleen mod: 8.2%

How did COc1ccc(-c2csc(NC(=S)NC(=O)/C=C/c3ccco3)n2)cc1OC do in these assays?
HPGD block: -23.3%; ALOX12 inhib: -0.8%; PNC assembly inh: -105.8*; GLA inh pH 4.5: -1.5; ALDH1A1 inh: -5.4%; GLA spleen mod: 2.0%

What do the screens show for `CCCn1cnc2c(sc3nc4c(cc32)CSC(C)(C)C4)c1=O`?
HPGD block: -25.8%; ALOX12 inhib: -1.3%; PNC assembly inh: inconclusive; GLA inh pH 4.5: 4.7; ALDH1A1 inh: 0.562µM*; GLA spleen mod: -9.3%

What do the screens show for `CC1Cc2ccccc2N1C(=O)CSc1nnc(CNc2ccccc2)o1` (stereo not drawn)?
HPGD block: -3.6%; ALOX12 inhib: 1.5%; PNC assembly inh: inconclusive; GLA inh pH 4.5: -3.1; ALDH1A1 inh: 25.1µM*; GLA spleen mod: -5.6%

Results for O=C(CCc1nc2ccccc2s1)NCc1ccccc1F ?
GLA inh pH 4.5: -8.1; ALDH1A1 inh: inconclusive; GLA spleen mod: 4.8%

What do the screens show for `Cc1ccc(/C=C/C2=Cc3c(sc(NC(=O)CSc4n[nH]c(N)n4)c3C#N)C(C)(C)C2)o1`?
HPGD block: inconclusive; ALOX12 inhib: inconclusive; PNC assembly inh: -3.1; GLA inh pH 4.5: -10.8; ALDH1A1 inh: 0.794µM*; GLA spleen mod: -2.9%

Results for O=C(Cc1cccs1)N1CCC(c2nc3c(nnn3Cc3ccc(F)cc3)c(=O)[nH]2)CC1 ?
HPGD block: 14.1µM*; ALOX12 inhib: -11.9%; PNC assembly inh: inconclusive; GLA inh pH 4.5: -2.1; ALDH1A1 inh: -6.1%; GLA spleen mod: 3.5%

How did COc1cc2c(cc1OC)[C@H](c1ccccc1)CN(C)CC2 do in these assays?
ALOX12 inhib: -2.7%

How did COc1cc(-c2nc3cnccn3c2Nc2ccc(C)cc2)ccc1O do in these assays?
HPGD block: inconclusive; ALOX12 inhib: -10.7%; PNC assembly inh: -23.9; GLA inh pH 4.5: -0.2; ALDH1A1 inh: inconclusive; GLA spleen mod: 0.9%

Results for Cc1ccc(N(Cc2cc3cc(C)ccc3[nH]c2=O)S(=O)(=O)c2ccccc2)cc1 ?
HPGD block: -17.0%; ALOX12 inhib: -4.4%; PNC assembly inh: 6.2; GLA inh pH 4.5: -16.3; ALDH1A1 inh: 5.2%; GLA spleen mod: -0.4%

How did C/C(Cc1ccccc1)=N\NC(=O)CNC(=O)c1ccc(Cl)cc1Cl do in these assays?
GLA inh pH 4.5: 5.1; GLA spleen mod: 0.5%

What do the screens show for `Cc1ccc(C(O)(COC(=O)C(C)C)COC(=O)C(C)C)c(O)c1`?
GLA inh pH 4.5: 3.8; ALDH1A1 inh: 7.94µM*; GLA spleen mod: -1.6%

Results for CCOc1ccc(NC(=O)CSc2nc3ccccc3c(=O)n2CCNC(C)=O)cc1 ?
HPGD block: -3.9%; ALOX12 inhib: -6.3%; PNC assembly inh: -107.4*; GLA inh pH 4.5: -6.8; ALDH1A1 inh: -10.8%; GLA spleen mod: -3.9%

What do the screens show for `O=C(CCl)N1c2ccccc2OCC1c1ccccc1` (stereo not drawn)?
HPGD block: 31.6µM*; ALOX12 inhib: 5.8%; PNC assembly inh: inconclusive; GLA inh pH 4.5: 4.6; ALDH1A1 inh: 0.3%; GLA spleen mod: -0.3%

How did CCC(C)Sc1nc2c(c(=O)[nH]c(=O)n2C)n1CCc1ccccc1 (stereo not drawn) do in these assays?
HPGD block: -15.8%; ALOX12 inhib: -2.2%; PNC assembly inh: 161.6; GLA inh pH 4.5: -1.4; ALDH1A1 inh: inconclusive; GLA spleen mod: 5.4%

What do the screens show for `COc1ccc(-c2cc(C(F)F)n3ncc(C(=O)N4CCc5ccccc54)c3n2)cc1`?
GLA inh pH 4.5: -0.1; ALDH1A1 inh: 1.0%; GLA spleen mod: 5.4%
